# Results filed as inconclusive are left out. A number with no mark means an inactive call. The call rests on the fitted dose curve; in most records, active means well fitted inhibition curve with a large enough effect; inconclusive means small, poorly fitted or top-dose-only effect; inactive means flat fitted curve, though single readings scatter.
# Assay: Drug repurposing screens with cells derived from glioblastoma tumor samples (AID 1345199); further: nearly all actives have a fitted effect of over 40% in size
# Conditions: GBM patient neurospheres viability, ATP luminescence, 48 h; at 45.9 µM (top of the series); tumour line B
# Method in brief: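 Primary testing used CD133+ neurospheres from four GBM patients, seven concentrations, 48 h exposure and ATP-based viability; confirmation added three slower-growing patient lines.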
# On the % scale 0 is the no-effect control and ±100 the full control effect.
row,Structure (SMILES),"activity, negative = cell killing [%]"
1,CCCCC(F)(F)[C@@]1(O)CC[C@H]2[C@H](CC(=O)[C@@H]2CCCCCCC(=O)O)O1,-4.88
2,O=C(Nc1cccc2c(=O)cc(-c3nn[nH]n3)oc12)c1ccc(OCCCCc2ccccc2)cc1,1.64
3,COc1ccnc(CS(=O)c2nc3ccc(OC(F)F)cc3[nH]2)c1OC (stereo not drawn),-25.5
4,O=C(CCCN1CCN(c2ccc(F)cc2)CC1)NC1c2ccccc2CSc2ccccc21 (stereo not drawn),-21

# Same assay, conditions: GBM patient neurospheres viability, ATP luminescence, 48 h; at 45.9 µM (top of the series); tumour line D
row,Structure (SMILES),"activity, negative = cell killing [%]"
1,CCCCC(F)(F)[C@@]1(O)CC[C@H]2[C@H](CC(=O)[C@@H]2CCCCCCC(=O)O)O1,-10.8
2,O=C(Nc1cccc2c(=O)cc(-c3nn[nH]n3)oc12)c1ccc(OCCCCc2ccccc2)cc1,-5.85
3,COc1ccnc(CS(=O)c2nc3ccc(OC(F)F)cc3[nH]2)c1OC (stereo not drawn),-22.5
4,O=C(CCCN1CCN(c2ccc(F)cc2)CC1)NC1c2ccccc2CSc2ccccc21 (stereo not drawn),-27.4
